Most compounds without a hit are left out; they make up all but 7.8% or so of the library.
Marburg entry inh: inhibitors of Marburg virus binding or cell entry. Marburg virus pseudotyped entry inhibition, cell reporter. Potency, µM (doses to about 37.8 µM), most hits filed as inhibitors. actives 1.8% (n = 300,000); calls by dose curve; tested in HEK293 cells
HCMV antiviral: inhibitors of human cytomegalovirus. HFF cells, HCMV-luciferase reporter, 72 h; stronger effect = lower value. activity change, negative = inhibition, % at 57.5 µM. actives 4.5% (n = 410,000). AID 1259415; in the data active means activity change below about -60%; inconclusive means no clear call, values can overlap the other calls; inactive means above about -39%
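Two compound doses tested in HFFs infected with HCMV-luciferase, MOI 1 PFU/cell, 72 h at 37C. Lysate luminescence read with OneGlo; data normalized against buffer-only and 10uM Salinomycin inhibitor controls.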
VACV mCherry inh: vaccinia inhibition (mCherry reporter). Potency, µM (titrated, usually from 36.5 µM), actives largely listed as inhibitors. Vaccinia virus mCherry reporter infection, fluorescence. actives 0.63% (n = 310,000); calls by dose curve; tested in A549 cells; further: nearly all actives have a fitted effect of over 35% in size
LASV entry inh: inhibitors of Lassa virus binding or cell entry | Lassa virus pseudotype entry inhibition, cell reporter | AID 540256 | actives 1.2% (n = 300,000) | Potency, µM (titrated, usually from 37.9 µM), hits mostly inhibitors; calls by dose curve; tested in HEK293 cells; further: nearly all actives have a fitted effect of over 50% in size
HCV inhibitor: blocks hepatitis C virus; Huh7.5.1 HCVcc-Cre infection, luciferase reporter, 44 h; Potency, µM (doses to about 41.8 µM), hits mostly inhibitors; actives 3.4% (n = 340,000); AID 651820; active means well fitted inhibition curve with a large enough effect; inconclusive means small, poorly fitted or top-dose-only effect, or another doubt; inactive means no such curve, though single readings can be large or run the other way
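HCVcc-Cre virus at an moi near 0.5 was added right after compound to cells cultured 4 h from seeding (1,000 cells/well). Luciferase activity was determined 44 h later, 15 min after substrate addition at RT.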
VACV Venus inh: vaccinia inhibition (Venus reporter). actives 0.46% (n = 330,000). Vaccinia virus Venus reporter expression, fluorescence. Potency, µM (doses to about 36.5 µM), most hits filed as inhibitors; calls by dose curve; tested in A549 cells; further: nearly all actives have a fitted effect of over 30% in size
Numbers stand for hits; i = inactive; ? = inconclusive; nt = no result shown; + = active, no number; ! = not confirmed by another sample; [ ] = remark or other dose.

SMILES	Marburg entry inh	HCMV antiviral	VACV mCherry inh	LASV entry inh	HCV inhibitor	VACV Venus inh
COc1ccc(Nc2nc(N)c(C(=O)c3ccc(OC)cc3)s2)cc1	?	i	1.8µM	?	?	i
Cc1c(Cl)cccc1NC(=O)Cn1cc(C(=O)C2CCCCC2)c2ccccc21	?	-70	i[7.34 µM]	?	nt	i[7.34 µM]
COc1cc2c(cc1NC(=O)COC(=O)c1ccc(C(C)(C)C)cc1)oc1ccccc12	i	i	i	i	i	i
CN(Cc1ccccc1)C(=O)c1[nH]cnc1C(=O)NCc1ccccc1	nt	-61	i	nt	i	i
Cc1ccc(S(=O)(=O)CCC(=O)N2CCN(c3ccc(Cl)cc3)CC2)cc1	i	-70.1	nt	i	?	nt
COc1cc([N+](=O)[O-])ccc1NC(=O)Nc1ccc2c(c1)OCCO2	?	i	i	nt	7.1µM	i
O=C(Nc1ccc(C(=O)N2CCOCC2)cc1)c1cc(-c2cccnc2)nc2ccc(Cl)cc12	i	-69	i	?	7.9µM	i
COc1ccc(Cn2c(C(=O)O)c(CNCc3cccs3)c3ccc(C)cc32)cc1	nt	-66	i	?	nt	i
CN(C)S(=O)(=O)c1cccc(NC(=O)c2cncc(Br)c2)c1	?	i	i	i	?	i
COc1ccccc1-c1nc2cc(C(=O)NC[C@H]3CCc4ccccc4O3)cc(NC(C)=O)c2n1C	nt	nt	i	nt	nt	i
Cc1sc(NC(=O)Cn2c(=O)oc3ccccc32)nc1-c1ccc(Cl)cc1	i	-61	i	i	?	i
COc1ccc(-c2nn(-c3ccc(F)cc3F)c3c2cnc2ccc(F)cc23)cc1	nt	i	i	i	nt	i
COC(=O)[C@@H]1CCCN1Cc1ccc2c(c1)CN(Cc1ccccc1C)CCO2	nt	nt	i	nt	nt	i
Cc1cc(C(=O)NCc2nc(-c3cccc(NC(=O)c4cc(C)oc4C)c3)oc2C)nc(C)n1	nt	nt	i	nt	nt	i
COC(=O)c1cc(C(=O)OC)n(Cc2ccc(F)cc2)c1C	i	i	i	i	i	i
O=C(NCCN1CCOCC1)c1cc(Sc2ccc(F)cc2F)nc2ccccc12	i	i	i	?	i	i
Cc1nc2sccn2c(=O)c1CCN1CCC(=C(c2ccc(F)cc2)c2ccc(F)cc2)CC1	20µM	i	i	12µM	3.5µM!	i
CC(C)c1cc2c(c(O)c1O)[C@]1(C(=O)O)CCCC(C)(C)C1CC2 (some centres undefined)	nt	nt	i	nt	nt	i
Nc1ncnc2nc(SCc3ccc(Cl)cc3Cl)[nH]c12	i	i	?	i	i	?
CCN(CC)CC(=O)Nc1sc(C)cc1C(=O)c1ccccc1	?	i	i	i	8.9µM	i
CCCCCn1c(Sc2ncccn2)nc2c1c(=O)[nH]c(=O)n2C	i	i	nt	i	i	i
CCn1cc(S(=O)(=O)c2ccccc2)c(=O)c2cc(F)c(N3CCN(c4ccccc4)CC3)cc21	nt	i	i	i	nt	i
Nc1cc(=O)[nH]c(SCc2ccc(Cl)cc2Cl)n1	nt	-60	nt	nt	3.2µM	nt
O=C(COC(=O)C1=COCCO1)NCc1ccc(Cl)cc1Cl	nt	-61	i	nt	nt	i
O=C(COCc1cc(-c2cccs2)on1)NCc1ccc(Cl)cc1	nt	i	i	i	nt	i
SMILES	Marburg entry inh	HCMV antiviral	VACV mCherry inh	LASV entry inh	HCV inhibitor	VACV Venus inh
COc1ccc(CCNC(=O)c2cc(Sc3cccc(Cl)c3)nc3ccccc23)cc1OC	nt	-83.6	i	?	nt	i
CCc1ccccc1NC(=O)C1CCCN(C(=O)c2cnn(-c3ccccc3)c2-n2cccc2)C1 (centres undefined)	?	i	i	i	nt	i
CN1CC2(Cc3c1ccc1ccccc31)C(=O)OC(C)(C)OC2=O	?	i	4µM	?	i	6.3µM
C[C@H](CO)N1C[C@H](C)[C@@H](CN(C)C)Oc2c(NS(=O)(=O)c3ccc(F)cc3)cccc2C1=O	nt	-73	i	nt	i	i
O=S(=O)(c1ccc(SCc2ccccc2)nc1)N1CCCC1	nt	i	nt	nt	?	nt
COc1ccc(CN2CCc3c(c(=O)n4ncc(C(=O)N5CCN(c6ccccc6OC)CC5)c4n3C)C2)cc1	nt	-84	i[7.34 µM]	?	nt	?
CC(C)[C@H](NC(=O)c1ccccc1)C(=O)OCC(=O)/C=C1/N(C)c2ccccc2C1(C)C	i	-68	nt	i	?	nt
COc1ccc(-c2cc(C(=O)NC3CCCC3)c3ccccc3n2)cc1OC	i	i	i	i	i	i
COc1ccc2c(c1)[nH]c(=O)c1sc3ccccc3c12	i	nt	nt	i	?	i
CC(=O)Nc1ccc(S(=O)(=O)Nc2ccc3c(c2)OCCO3)cc1Cl	i	-88	i	i	?	i
O=C(CCCN1C(=O)/C(=C/c2cccs2)SC1=S)NNC(=O)c1cccnc1	nt	?	nt	nt	i	nt
COC(=O)c1ccc(OC)c(CN2CCCN(Cc3ccc(C)cc3)S2(=O)=O)c1	nt	+	i	i	nt	i
Cc1cnc(C)c(Nc2nc(C(N)Cc3ccc(C(F)(F)F)cc3)cs2)n1 (centres undefined)	nt	i	11µM	nt	nt	?
O=C(NCC1CC1)Nc1ccc(Cl)cc1	nt	-95	nt	nt	i	nt
O=C1CCCC/C=C\C[C@H](CC(=O)N(CCO)Cc2ccccc2)C(=O)N[C@@H](c2ccccc2)CO1	nt	-63	i	nt	i	i
CCN1C(=O)C(=O)c2cc(C)ccc21	nt	i	i	nt	i	i
CC1(C2CCC3C4CCC5CC6(CCC5(C)C4C(=O)CC32C)OCCO6)OCCO1 (centres undefined)	?	-99	i	i	i	i
COc1ccc(N(C(=O)C(C)C)S(=O)(=O)c2cccc3cccnc23)cc1	i	-67	?	i	i	i
Cc1ccccc1/C=C/C1=NCCN1	11µM	i	i	?	i	i
O=C(Cc1cccc(NC(=O)C2CCCN(C(=O)CCc3ccccc3)C2)c1)Nc1cccc(C(=O)N2CCCCC2)c1 (centres undefined)	nt	i	i	nt	4.5µM	i
CCCn1cnc2c(Sc3c([N+](=O)[O-])ncn3C)nc(N)nc21	i	i	?	?	i	?
COc1ccc(S(=O)(=O)Nc2ccc3c(c2)OCCO3)cc1Cl	i	i	?	i	11µM	i
Cc1ccc(NC(=O)CCS(=O)(=O)c2ccc(Br)s2)c(Br)c1	i	i	?	i	nt	?
Cc1cn2c(=O)cc(COC(=O)c3cccc(NC(=O)c4ccc(C(C)(C)C)cc4)c3)nc2s1	nt	i	i	?	nt	i
COc1cccc(CNC(=O)Cn2ncc3c4ccccc4n(Cc4ccccc4)c3c2=O)c1	i	i	i	i	nt	i
SMILES	Marburg entry inh	HCMV antiviral	VACV mCherry inh	LASV entry inh	HCV inhibitor	VACV Venus inh
O=C(/C=C/c1ccccc1)CC(=O)c1ccccc1O	i	i	nt	i	11µM	nt
Cc1ccc(C)c(S(=O)(=O)N2CCN(C(=O)C3CCN(c4ncnc5sc(C)c(C)c45)CC3)CC2)c1	?	-67	i	?	11µM	i
CCn1c(=O)c2sccc2n2c(CCCC(=O)N3CCN(c4ccccc4OC)CC3)nnc12	nt	?	i	i	nt	i
Cc1ccc(S(=O)(=O)C(CNC(=O)C(=O)NCc2ccc(Cl)cc2)c2cccs2)cc1 (centres undefined)	nt	i	i	i	nt	i
CCOc1ccc(C(=O)NCc2cccs2)cc1	i	i	nt	i	i	nt
Cc1ccc(C(=O)c2oc3ccccc3c2NC(=O)c2cc(=O)c3ccccc3o2)cc1	i	i	i	i	nt	i
